This note sets out measurements from PubChem BioAssay AID1508600 (Functional Genomics Laboratory (NCATS/FGL), 2020).

Screen size: about 53,000 sequences; about 3,700 (7%) were called active. The entries come from a sample that favours actives as a whole. Values without a mark were called inactive.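 The calls were made as follows: active = gene knockdowns whose robust z-score for IL-1 alpha signal is at least 2 or at most -2, so actives lie on both sides; inactive = the rest.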

A short description of this assay: Components of the Cytosolic LPS Sensing Pathway: Gene Identification via Genome-wide siRNA Screen.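 Also: robust z of the log signal after scaling to non-targeting control siRNA wells of the plate.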 The note with it: RAW264.7 macrophages, IL-1a HTRF, actives lie on both sides, screened at 100 nM (by protocol), cells primed 5 h with Pam3CSK4 first. The procedure, abridged: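 Three distinct siRNAs per gene were tested singly at 100 nM in RAW264.7 macrophages. Following Pam3CSK4 priming and 24 hour LipidA transfection, IL-1a secretion was read by HTRF.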
Background: Time-resolved FRET reads energy transfer from a long-lived donor to a nearby acceptor.
For the sequence GGAAGAGGAUAGGCAGGAATT against Gfer, the z-score was 2.03 (active).

For the sequence GGCUCACUCAUUUGUCAGATT against Soat1, the z-score was 0.0924.

As for GCAGCAUCGCUAUGUCCUGTT against Ccl26, the z-score is 0.182.

In the case of GGGAUCUAAAGGCUGAAAATT against Mark4, the z-score was -0.291.

Take AUAGUGGAACCCUUUGUACTT against Olfr1195: the z-score was -0.832.

For the sequence GGUUCUUAACCUCAGCAGUTT against Omg, the z-score is -0.541.

For the sequence GGAGCUGCUUUCAAAGCUGTT against Ccdc136, the z-score is -0.831.

GGCAAAAUCUAUUGUCUUCTT against Ran: the z-score is -2.2 (active).

For the sequence CCUCCUUAUCCAUAAUAUUTT against Slc35a3, the z-score was 0.727.

Regarding GGACCUGUAUUCUCAGGGATT against Lce1a2, the z-score is -0.251.

Take CCCACGCUUAGCAAUAUCATT against Get3: the z-score is -1.49.

As to GGGUGAAGAUUCUCUACAATT against Dctn3, the z-score was -0.621.

Regarding “GGACACAAGGUCGCCAUCUTT against Tcf7l1”, the z-score is -0.502.

Regarding CGACAAGGGUUUUUAUUCUTT against Smcr8, the z-score was -0.414.

In the case of GGUGCCUUCUGUAAACGAGTT against Foxc2, the z-score is 2.81 (active).

For the sequence CCUGGUACAAGGAACCAGUTT against Zim1, the z-score is 0.285.

As for GGCCUCAAAUACCAUAACATT against Zfp941, the z-score was 0.000237.

With GGAGAAGGCAACUUCUGUUTT against Zfp641, the z-score is 0.19.

In the case of CCGCUUUCUUGCCAUUCACTT against Olfr576, the z-score was -0.266.

On to GCGUAUUACACCCUUGGAATT against Terf1, for which the z-score is -0.462.

In the case of GGAUUUUCCAGGCAUGAGGTT against Ehd3, the z-score was -2.24 (active).

Take GCAACCUGCAGGCAGUAACTT against Nolc1: the z-score is 0.207.

For the sequence GGACUUCUUCGAUUGUUCUTT against Chchd1, the z-score was 0.475.

For the sequence CGGAAGAACUACAAGUCGATT against Sipa1l3, the z-score is 2.09 (active).

Turning to GAUGGUCAUCCUUCCUUUATT against Olfr341, the z-score is -0.737.

Regarding GGCUGUGGAUUUCUCUCUGTT against Kng1, the z-score was -0.334.

In the case of GCAACGAGUGUGUUUUCUGTT against Spink10, the z-score was 2.25 (active).

On to GGACAAGUUUGACUGUUACTT against Als2cl, for which the z-score is 0.158.

On to GGCUAAGACUAUGUUGUAATT against Smcp, for which the z-score was -1.48.

On to GGCAUGACUUCCACAUGAATT against Pdcd1, for which the z-score was 0.672.

As for GGCCCAAGAUUUCAAUUAGTT against 9130230L23Rik, the z-score is -0.0833.

GGAAGUAUUAAUGUACAACTT against Msmo1: the z-score was 0.0519.

On to GGAUUCAGGAACACGGAGATT against D17H6S53E, for which the z-score was 2.29 (active).

In the case of GCCUACGAGGACAGUACAATT against Mst1r, the z-score was 1.16.

Take “GGUGCAAGUUUUUCAGUCUTT against Castor2”: the z-score is 0.411.

For the sequence GAUCUCAAACAUUCUAUGCTT against Lce1c, the z-score was -1.14.

With GUUCCACCAGAUUUUCUAATT against Vmn1r28, the z-score was 2.6 (active).

In the case of GGCAUACAAAGCCCUCUAUTT against Kcnrg, the z-score was -0.457.

On to GGUGCUUUGUAAACUGUCUTT against Slc26a11, for which the z-score was -2.99 (active).

For the sequence GCUACUUGUUGAGACCCAATT against Esr1, the z-score is -0.616.

Turning to GGACUGGUUCAUCCUUGUGTT against G6pc, the z-score was 0.922.

As to GGCUUAAUUGCUAGCCAAGTT against Slc7a13, the z-score is 0.849.

Consider GGGAGUUAAACUUCUCUGCTT against Tlr13, for which the z-score was -0.0637.

On to GGCAUGAAUAUGCAUUUAGTT against Arrdc3, for which the z-score is -3.65 (active).

GGACCACCUAAGUUUAAGCTT against Pde6g: the z-score was -0.557.

For GCUGGUGCUCUUCACCAUATT against Fbxw17, the z-score is -0.419.

On to GGUGAUGGUGAACAAGAAATT against Lgals9, for which the z-score is -0.811.

As for GCACAAGAAAUCGAAUAUGTT against Acr, the z-score is -0.00119.

On to GGAGAAGAGGACAGAAGCCTT against Akt1s1, for which the z-score was 0.757.

Turning to GGCAAGCACACAAUGAUGCTT against Plin5, the z-score is -0.0222.

With GCCGGACAACUCUAAUCAGTT against Herpud1, the z-score is 3.22 (active).

With GCUUUAAACUGAGUGAUAATT against Zfp451, the z-score is -0.564.

GGAAUUUCUUCAGGACACUTT against Procr: the z-score is 0.278.

With GGAUGACUGUAUCUGUACUTT against Ttc3, the z-score was 0.0197.

In the case of GCUACGAGAUUCUUGUUGCTT against Taar3, the z-score is -0.615.

On to GGCAGGAAUCUAUAUUAAUTT against Slc17a3, for which the z-score was 0.48.

On to GGCAAUGGAAGUUGGAACATT against Ptch1, for which the z-score is -2.15 (active).

On to GCUGUUAAACGAAAUGUACTT against Esx1, for which the z-score was -0.298.

GGGAAAGGAAGUUGUUUUGTT against Epha2: the z-score was 0.878.

GGUAUCGACCACAGAUCAUTT against Plxnd1: the z-score was 1.77.

As to GGGAGUUCUCUAAAUGCUUTT against Olfr482, the z-score was 1.52.

As for GGCUUGAUGGGCUUUUUGCTT against Ndufb8, the z-score was 0.285.

With GGAACUCUCAAGAGAGAAUTT against Dnajc14, the z-score was 0.233.

GGUCAUCAAGCAGUGCUAUTT against Ncstn: the z-score was 4.32 (active).

On to GGGAAGGAUGACCUAACAATT against Gpatch4, for which the z-score was -0.839.

For GGCUGAAAGAUUGUAUUGATT against Rwdd2b, the z-score is -0.601.

Turning to GCAACUUGGGAACUCUUUGTT against Pnpla7, the z-score is -1.77.

For the sequence GACACCACAGUCAAAUCUGTT against Agr2, the z-score is -2.26 (active).

Take GUUCCACUACUUCUGCUCCTT against Olfr583: the z-score is 0.41.
